Source: PubChem BioAssay (EPA / NIEHS)
The source made the active and inactive calls. The calls were made as follows: active = hit-call score of the fitted dose curve at least 0.9, where 1 is the maximum; inactive = score below 0.9.

What was measured:
Conditions in all cases: mRNA level, 48 h; actives raise or lower the signal
[1] = read-out: Lipoprotein lipase (LPL), LPL (gene 4023); experiment: LTEA_HepaRG_LPL: Life Technologies and Expression Analysis (LTEA) Assay for Lipoprotein lipase (LPL) using HepaRG (AID 2283515)
Method in brief: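 Read-out is LPL transcript level by qRT-PCR, normalized to three housekeeping genes and fitted bidirectionally against the DMSO control. Human HepaRG cells received chemicals for 48 h at up to 100 uM.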

[2] = read-out: MicroRNA 122 (MIR122), gene 406906; experiment: LTEA_HepaRG_MIR122: Life Technologies and Expression Analysis (LTEA) Assay for MicroRNA 122 (MIR122) using HepaRG (AID 2283516); also: the transcript read is the microRNA miR-122
Method in brief: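 HepaRG, 48 h exposure, 8-pt half-log from 100 uM, 0.5% DMSO; TaqMan qRT-PCR; bidirectional fit vs DMSO.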

[3] = read-out: matrix metalloproteinase-10 (MMP10), MMP10 (gene 4319); experiment: LTEA_HepaRG_MMP10: Life Technologies and Expression Analysis (LTEA) Assay for matrix metalloproteinase-10 (MMP10) using HepaRG (AID 2283517)
Method in brief: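 Gain or loss of MMP10 mRNA is fitted relative to the 0.5% DMSO vehicle. The human hepatic line HepaRG receives a 48-hour serum-free exposure, in duplicate, with a maximum concentration of 100 uM.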

MYC, MYC (gene 4609) = experiment: LTEA_HepaRG_MYC: Life Technologies and Expression Analysis (LTEA) Assay for MYC using HepaRG (AID 2283518)
Method in brief: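 MYC transcript changes, up or down relative to 0.5% DMSO, from TaqMan qRT-PCR normalized to three housekeeping genes. Human HepaRG cultures received chemicals for 48 h at eight half-log concentrations up to 100 uM, in duplicate.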

[4] = read-out: matrix metalloproteinase-3 (MMP3), MMP3 (gene 4314); experiment: LTEA_HepaRG_MMP3: Life Technologies and Expression Analysis (LTEA) Assay for matrix metalloproteinase-3 (MMP3) using HepaRG (AID 2283519)
Method in brief: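 HepaRG, human; 48 h dosing, 8 conc. (max 100 uM, half-log), duplicate, 0.5% DMSO. Readout: MMP3 transcript by Fluidigm TaqMan qRT-PCR, ACTB/GAPDH/POLR2A-normalised. Gain or loss fitted vs DMSO.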

[5] = read-out: Paternally Expressed 10 (PEG10), PEG10 (gene 23089); experiment: LTEA_HepaRG_PEG10: Life Technologies and Expression Analysis (LTEA) Assay for Paternally Expressed 10 (PEG10) using HepaRG (AID 2283520);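 as to AC50: PEG10 transcript by qRT-PCR normalised to ACTB GAPDH and POLR2A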
Method in brief: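 Chemicals tested on HepaRG cells for 48 h, highest concentration 100 uM. PEG10 expression assessed by qRT-PCR relative to DMSO control.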

[6] = read-out: Nuclear factor NF-kappa-B p105 subunit (Homo sapiens) (UniProt P19838); experiment: LTEA_HepaRG_NFKB1: Life Technologies and Expression Analysis (LTEA) Assay for Nuclear Factor Kappa B Subunit 1 (NFKB1) using HepaRG (AID 2283521)
Method in brief: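 Differentiated human HepaRG cells in serum-free induction medium with 0.5% DMSO were exposed for 48 h to eight half-log concentrations, top 100 uM, in duplicate. NFKB1 mRNA measured by Fluidigm TaqMan qRT-PCR, normalised to ACTB, GAPDH and POLR2A; bidirectional fit versus DMSO.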

[7] = read-out: Protein phosphatase 2A (PPP2R4), PTPA (gene 5524); experiment: LTEA_HepaRG_PPP2R4: Life Technologies and Expression Analysis (LTEA) Assay for Protein phosphatase 2A (PPP2R4) using HepaRG (AID 2283522)
Method in brief: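 Gene-expression endpoint in HepaRG hepatic cells: 48 h treatment across eight half-log concentrations up to 100 uM in 0.5% DMSO. PPP2R4 mRNA by qRT-PCR, normalized to three endogenous control genes.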

[8] = read-out: Phosphatase and tensin (PTEN), PTEN (gene 5728); experiment: LTEA_HepaRG_PTEN: Life Technologies and Expression Analysis (LTEA) Assay for Phosphatase and tensin (PTEN) using HepaRG (AID 2283523)
Method in brief: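 Read-out is PTEN transcript level by multiplexed TaqMan qRT-PCR after 48 h chemical treatment of human HepaRG cultures in serum-free induction medium. Concentrations spanned 100 uM downward in half-log steps, 0.5% DMSO throughout; activity fitted in both directions against vehicle.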

[9] = read-out: solute carrier (SLC22A1), SLC22A1 (gene 6580); experiment: LTEA_HepaRG_SLC22A1: Life Technologies and Expression Analysis (LTEA) Assay for solute carrier (SLC22A1) using HepaRG (AID 2283524)
Method in brief: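 HepaRG (human liver line), 48 h dosing in serum-free induction medium; 8 conc., half-log down from 100 uM, 0.5% DMSO vehicle, duplicates. Endpoint: SLC22A1 mRNA, qRT-PCR, housekeeping-normalized; gain/loss fit vs DMSO.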

[10] = read-out: Pyruvate Dehydrogenase Kinase 4 (PDK4), PDK4 (gene 5166); experiment: LTEA_HepaRG_PDK4: Life Technologies and Expression Analysis (LTEA) Assay for Pyruvate Dehydrogenase Kinase 4 (PDK4) using HepaRG (AID 2283525)
Method in brief: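 In this multiplexed human HepaRG expression assay, cells are treated 48 h with test chemicals across an eight-point range starting at 100 uM. PDK4 mRNA changes, normalized to ACTB/GAPDH/POLR2A, are fitted in both directions relative to vehicle.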

[11] = read-out: NAD(P)H dehydrogenase [quinone] 1 (NQO1), NQO1 (gene 1728); experiment: LTEA_HepaRG_NQO1: Life Technologies and Expression Analysis (LTEA) Assay for NAD(P)H dehydrogenase [quinone] 1 (NQO1) using HepaRG (AID 2283526)
Method in brief: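 Human HepaRG hepatic cells received chemicals for 48 h in serum-free induction medium with 0.5% DMSO, up to 100 uM. Expression was assessed by TaqMan qRT-PCR against housekeeping controls and fitted bidirectionally against DMSO.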

[12] = read-out: Nuclear factor erythroid 2-related factor 2 (Homo sapiens) (UniProt Q16236); experiment: LTEA_HepaRG_NFE2L2: Life Technologies and Expression Analysis (LTEA) Assay for Nuclear factor erythroid 2-related factor 2 (NFE2L2) Transcription Factor using HepaRG (AID 2283527)
Method in brief: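 Transcript level of NFE2L2 is the read-out, measured by microfluidic TaqMan qRT-PCR and normalized to three housekeeping genes. Human HepaRG cultures received test chemical for 48 h at up to 100 uM in half-log steps. Gain or loss of signal is fitted relative to 0.5% DMSO.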

[13] = read-out: succinate dehydrogenase complex iron sulfur subunit B (SDHB), SDHB (gene 6390); experiment: LTEA_HepaRG_SDHB: Life Technologies and Expression Analysis (LTEA) Assay for succinate dehydrogenase complex iron sulfur subunit B (SDHB) using HepaRG (AID 2283528)
Method in brief: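 HepaRG cells (~100,000/well, plated 48 h) exposed in duplicate for 48 h in serum-free induction medium to 8-point half-log series from 100 uM in 0.5% DMSO; mRNA by qRT-PCR normalised to ACTB, GAPDH, POLR2A; bidirectional fit versus DMSO.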

[14] = read-out: Signal transducer and activator of transcription 3 (Homo sapiens) (UniProt P40763); experiment: LTEA_HepaRG_STAT3: Life Technologies and Expression Analysis (LTEA) Assay for Signal transducer and activator of transcription (STAT3) using HepaRG (AID 2283529)
Method in brief: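 Read-out is STAT3 mRNA level by qRT-PCR, normalized to three housekeeping genes, in human HepaRG liver cells treated for 48 h. Concentrations ran from 100 uM downward in half-log steps; curves were fitted for gain or loss relative to 0.5% DMSO.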

[15] = read-out: solute carrier (SLCO1B1), SLCO1B1 (gene 10599); experiment: LTEA_HepaRG_SLCO1B1: Life Technologies and Expression Analysis (LTEA) Assay for solute carrier (SLCO1B1) using HepaRG (AID 2283530)
Method in brief: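 SLCO1B1 transcript levels were quantified by TaqMan qRT-PCR using three housekeeping genes for normalization. This followed 48 h chemical exposure (100 uM top, half-log, 8 points, 0.5% DMSO) of HepaRG liver cells, with gain or loss fitted relative to DMSO.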

[16] = read-out: Transforming Growth Factor (TGFA), TGFA (gene 7039); experiment: LTEA_HepaRG_TGFA: Life Technologies and Expression Analysis (LTEA) Assay for Transforming Growth Factor (TGFA) using HepaRG (AID 2283532)
Method in brief: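 HepaRG (human liver line), 48 h exposure, 8 conc. half-log down from 100 uM, 0.5% DMSO vehicle, duplicates; serum-free induction medium. TGFA mRNA by TaqMan qRT-PCR, ACTB/GAPDH/POLR2A normalization; gain/loss fit vs DMSO.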

[17] = read-out: Transforming Growth Factor (TGFB1), TGFB1 (gene 7040); experiment: LTEA_HepaRG_TGFB1: Life Technologies and Expression Analysis (LTEA) Assay for Transforming Growth Factor (TGFB1) Transporter using HepaRG (AID 2283533)
Method in brief: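 TGFB1 transcript measured by qRT-PCR with normalisation to three housekeeping genes (ACTB, GAPDH, POLR2A); human HepaRG line treated in duplicate for 48 hr with an 8-point series topping at 100 uM, 0.5% DMSO vehicle, bidirectionally fitted.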

TIMP1, TIMP1 (gene 7076) = experiment: LTEA_HepaRG_TIMP1: Life Technologies and Expression Analysis (LTEA) Assay for TIMP1 using HepaRG (AID 2283534)
Method in brief: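 Bidirectional change in TIMP1 transcript versus 0.5% DMSO, measured by TaqMan qRT-PCR with three housekeeping genes for normalization. HepaRG human liver cells dosed 48 h in duplicate, top concentration 100 uM with half-log dilutions.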

[18] = read-out: sulfotransferase 2A1 (SULT2A1), SULT2A1 (gene 6822); experiment: LTEA_HepaRG_SULT2A1: Life Technologies and Expression Analysis (LTEA) Assay for sulfotransferase 2A1 (SULT2A1) using HepaRG (AID 2283531)
Method in brief: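 Expression change of SULT2A1, by qRT-PCR with three housekeeping-gene normalization, was scored bidirectionally versus DMSO. Cells: differentiated HepaRG, dosed in duplicate for 48 h across 8 points, highest 100 µM, half-log dilution, 0.5% DMSO.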

Measured: AC50

Sequence of Nuclear factor erythroid 2-related factor 2 (Homo sapiens) (Q16236 whole entry, looked up): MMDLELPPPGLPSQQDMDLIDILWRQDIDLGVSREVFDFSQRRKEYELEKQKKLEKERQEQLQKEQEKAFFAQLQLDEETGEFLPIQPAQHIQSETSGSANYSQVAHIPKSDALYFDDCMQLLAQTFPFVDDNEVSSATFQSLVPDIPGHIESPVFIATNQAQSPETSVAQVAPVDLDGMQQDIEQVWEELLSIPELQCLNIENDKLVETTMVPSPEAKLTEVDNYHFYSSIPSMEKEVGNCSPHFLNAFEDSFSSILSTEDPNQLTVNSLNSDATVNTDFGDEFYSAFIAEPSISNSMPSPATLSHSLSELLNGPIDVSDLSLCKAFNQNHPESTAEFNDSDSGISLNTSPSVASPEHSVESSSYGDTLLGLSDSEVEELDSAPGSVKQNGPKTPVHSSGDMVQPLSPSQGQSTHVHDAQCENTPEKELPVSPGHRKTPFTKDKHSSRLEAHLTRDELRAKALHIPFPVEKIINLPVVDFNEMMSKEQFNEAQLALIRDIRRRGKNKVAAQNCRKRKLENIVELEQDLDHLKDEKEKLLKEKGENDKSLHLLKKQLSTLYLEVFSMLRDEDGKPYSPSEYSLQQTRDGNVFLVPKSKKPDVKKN
Sequence of Nuclear factor NF-kappa-B p105 subunit (Homo sapiens) (P19838 whole entry, looked up): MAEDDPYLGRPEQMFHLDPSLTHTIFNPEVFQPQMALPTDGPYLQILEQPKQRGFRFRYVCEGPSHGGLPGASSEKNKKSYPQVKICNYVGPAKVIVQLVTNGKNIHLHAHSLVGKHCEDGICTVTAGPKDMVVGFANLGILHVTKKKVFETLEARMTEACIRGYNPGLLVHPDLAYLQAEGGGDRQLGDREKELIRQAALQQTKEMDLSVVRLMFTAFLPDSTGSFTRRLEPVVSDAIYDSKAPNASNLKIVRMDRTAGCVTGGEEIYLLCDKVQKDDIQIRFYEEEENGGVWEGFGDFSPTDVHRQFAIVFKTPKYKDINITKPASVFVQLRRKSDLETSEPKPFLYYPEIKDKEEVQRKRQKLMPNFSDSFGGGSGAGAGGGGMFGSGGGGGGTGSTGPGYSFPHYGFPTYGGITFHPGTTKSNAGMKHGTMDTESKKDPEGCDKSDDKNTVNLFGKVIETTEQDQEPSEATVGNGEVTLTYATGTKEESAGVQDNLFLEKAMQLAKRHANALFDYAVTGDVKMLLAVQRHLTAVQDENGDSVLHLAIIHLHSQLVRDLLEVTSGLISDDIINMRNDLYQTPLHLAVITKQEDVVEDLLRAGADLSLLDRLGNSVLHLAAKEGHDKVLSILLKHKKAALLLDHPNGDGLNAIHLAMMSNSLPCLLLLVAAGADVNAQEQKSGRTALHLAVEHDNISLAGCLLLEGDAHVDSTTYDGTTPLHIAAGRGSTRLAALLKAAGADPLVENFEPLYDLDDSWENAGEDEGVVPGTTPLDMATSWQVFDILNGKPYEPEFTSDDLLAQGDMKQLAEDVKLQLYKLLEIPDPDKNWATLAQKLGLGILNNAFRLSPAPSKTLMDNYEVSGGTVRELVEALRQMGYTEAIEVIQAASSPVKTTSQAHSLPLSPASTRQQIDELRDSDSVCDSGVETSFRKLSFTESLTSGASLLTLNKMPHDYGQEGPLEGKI
Sequence of Signal transducer and activator of transcription 3 (Homo sapiens) (P40763 whole entry, looked up): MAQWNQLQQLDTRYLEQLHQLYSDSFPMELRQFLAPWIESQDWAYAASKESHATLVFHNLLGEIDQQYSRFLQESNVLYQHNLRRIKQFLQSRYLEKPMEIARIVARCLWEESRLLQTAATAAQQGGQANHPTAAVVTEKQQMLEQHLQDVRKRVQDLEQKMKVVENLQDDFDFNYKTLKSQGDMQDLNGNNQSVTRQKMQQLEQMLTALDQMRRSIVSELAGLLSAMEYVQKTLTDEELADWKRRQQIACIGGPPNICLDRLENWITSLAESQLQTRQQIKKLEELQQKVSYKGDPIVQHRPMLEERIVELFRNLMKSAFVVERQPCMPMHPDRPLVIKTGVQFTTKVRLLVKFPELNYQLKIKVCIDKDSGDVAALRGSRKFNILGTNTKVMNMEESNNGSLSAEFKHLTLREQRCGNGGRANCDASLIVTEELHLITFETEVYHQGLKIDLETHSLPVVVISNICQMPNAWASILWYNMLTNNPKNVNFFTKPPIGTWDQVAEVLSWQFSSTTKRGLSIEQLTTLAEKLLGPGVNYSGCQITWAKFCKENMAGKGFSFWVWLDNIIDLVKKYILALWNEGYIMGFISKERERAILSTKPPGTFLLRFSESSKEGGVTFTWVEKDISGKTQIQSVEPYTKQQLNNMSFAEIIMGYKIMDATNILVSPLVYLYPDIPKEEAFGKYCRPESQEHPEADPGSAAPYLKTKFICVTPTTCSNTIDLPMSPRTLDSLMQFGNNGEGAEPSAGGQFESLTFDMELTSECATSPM

COc1ccc2cc(S(=O)(=O)N[C@H](CC(=O)N[C@H](Cc3ccc(CN4[C@H](C)CCC[C@@H]4C)cc3)C(=O)N(C)C(C)C)c3ccc4c(c3)OCO4)ccc2c1
inactive: [4] | [11]
active: [1] 24.1 µM | [2] 11.4 µM | [3] 24.3 µM | MYC, MYC (gene 4609) 24.7 µM | [5] 11.5 µM | [6] 31.2 µM | [7] 34.3 µM | [8] 15 µM | [9] 26.4 µM | [10] 86.6 µM | [12] 21.8 µM | [13] 22 µM | [14] 12.4 µM | [15] 26.3 µM | [16] 25.3 µM | [17] 12.8 µM | TIMP1, TIMP1 (gene 7076) 30.8 µM

Cc1ccc(C(C)C)cc1
not listed: [6] | [18]
inactive: all other assays above

CN(C)C(=O)C1(N2CCCCC2)CCN(CC[C@@]2(c3ccc(Cl)c(Cl)c3)CN(C(=O)c3ccccc3)CCO2)CC1
inactive: [4] | [5] | [8] | [10] | [11] | [16]
active: [1] 24.8 µM | [2] 10.9 µM | [3] 77.1 µM | MYC, MYC (gene 4609) 21.4 µM | [6] 80.3 µM | [7] 27.2 µM | [9] 27.6 µM | [12] 47.2 µM | [13] 22.5 µM | [14] 47.2 µM | [15] 23.1 µM | [17] 47.2 µM | TIMP1, TIMP1 (gene 7076) 17.4 µM

CO[C@H]1/C=C/O[C@@]2(C)Oc3c(C)c(O)c4c(O)c(c(/C=N/N5CCN(C)CC5)c(O)c4c3C2=O)NC(=O)/C(C)=C\C=C\[C@H](C)[C@H](O)[C@@H](C)[C@@H](O)[C@@H](C)[C@H](OC(C)=O)[C@@H]1C
active: [14] 7.81 µM
not listed: [5]
inactive: all other assays above

CN1C(=O)N(c2ccccc2Br)Cc2cnc(Nc3ccc4c(c3)OCC(CO)O4)nc21 (stereo not drawn)
active: [1] 31.8 µM | [2] 63.2 µM | [6] 19.5 µM | [9] 35.2 µM | [10] 50 µM | [13] 12.2 µM | [14] 50 µM | [15] 80.9 µM | [17] 24.2 µM | TIMP1, TIMP1 (gene 7076) 11.9 µM
inactive: [3] | MYC, MYC (gene 4609) | [4] | [5] | [7] | [8] | [11] | [12] | [16]

O=CCCCC=O
not listed: [18]
inactive: all other assays above
